CYP2C9 act: human CYP2C9 activators, primary screen, biochemical, luminescence; 1.4% of 96,000 active; activation factor at 5 µM; recombinant CYP2C9, luciferin-H conversion; hits give high values; factor 1 = untreated enzyme, 0 = blocked;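 active = activation factor of 2 or more for CYP2C9 at a 5 µM dose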
Target sequence (P11712 whole entry, looked up): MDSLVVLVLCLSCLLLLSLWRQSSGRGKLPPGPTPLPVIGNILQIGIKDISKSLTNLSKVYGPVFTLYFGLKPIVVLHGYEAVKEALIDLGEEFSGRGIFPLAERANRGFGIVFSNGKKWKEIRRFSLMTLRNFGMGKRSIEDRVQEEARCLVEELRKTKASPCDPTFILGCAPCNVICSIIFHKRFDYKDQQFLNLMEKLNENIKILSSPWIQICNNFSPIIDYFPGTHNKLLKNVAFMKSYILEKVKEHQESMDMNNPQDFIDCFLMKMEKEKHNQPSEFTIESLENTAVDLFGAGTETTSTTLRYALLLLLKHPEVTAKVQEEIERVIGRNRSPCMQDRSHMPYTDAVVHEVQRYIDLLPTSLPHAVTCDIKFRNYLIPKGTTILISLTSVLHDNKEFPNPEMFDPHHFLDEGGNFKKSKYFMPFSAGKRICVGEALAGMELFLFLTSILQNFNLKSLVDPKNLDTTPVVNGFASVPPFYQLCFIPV
CYP2C19 inhib: blockers of cytochrome P450 2C19 activity – biochemical, luminescence, ADME assay, primary screen; CYP2C19 Supersomes, luciferin-H EGE luminescence, 30 min; AID 778, 2007; P33261; inhibition, % at 5 µM; 21% of 96,000 active;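 active = CYP2C19 inhibition above a set limit at 5 µM in the primary screen, cut at about 50% in these data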
Measles CPE: compounds protecting cells from measles virus cytopathic effect, primary screen, measles RdRp inhibitor project, single point, MLSMR library, absorbance; Measles virus-infected cells, CPE protection; protection (pct of control), % at 4 µM; 1.5% of 140,000 active; AID 841, 2007; in the data active = protection mostly above about 24%, no sharp cut-off; inactive = mostly below about 26%
CYP2C9 inh: blockers of cytochrome P450 2C9 activity – biochemical, luminescence, ADME assay, primary screen; P11712; CYP2C9 Supersomes, luciferin-H conversion; inhibition, % at 5 µM; 20% of 96,000 active; AID 777, 2007;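 active = blocking of liver enzyme CYP2C9 beyond about 50% at 5 µM, limit read from the data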
CYP2C19 act: human CYP2C19 activators, primary screen, biochemical, luminescence. Cytochrome P450 2C19 (Homo sapiens), P33261. recombinant CYP2C19, luciferin-H EGE luminescence; hits give high values; 0 = fully inhibited enzyme, 1 = untreated enzyme. activation factor at 5 µM. 96,000 tested, under 10 active. AID 1025, 2008;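 active = activation factor of at least 2 at 5 µM in the primary screen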
Each line names hits and unclear results; the compound was inactive in the other large screens. An excerpt weighted towards active compounds, which were near 22% of everything screened.

Cc1ccc(S(=O)(=O)NCC(=O)OCC(=O)Nc2ncc(Cl)cc2Cl)cc1	none
CCOc1ccc(NS(=O)(=O)c2ccc3[nH]cc(C(=O)N(CC)CC)c(=O)c3c2)cc1	none (no result: CYP2C9 act, CYP2C19 inhib, CYP2C9 inh, CYP2C19 act)
O=C(Nc1cc(C(F)(F)F)ccc1N1CCOCC1)c1cccnc1Cl	none
O=C(Nc1ccc2c(c1)OCO2)C1CCCCN1S(=O)(=O)c1ccc(F)cc1 (centres undefined)	CYP2C19 inhib 99.6, CYP2C9 inh 62.7
CCCS(=O)(=O)N1CCC(C(=O)NCc2ccccc2Cl)CC1	none
Clc1ccc(-n2ncc3c(NCCCn4ccnc4)ncnc32)cc1	CYP2C19 inhib 95, CYP2C9 inh 93
CCc1cc(C(=O)N/N=C/c2c(C)[nH]c3ccccc23)cs1	none (no result: CYP2C9 act, CYP2C19 inhib, CYP2C9 inh, CYP2C19 act)
CCC1SC2=NC(C)=C(C(=O)OC)C(c3ccc(C(=O)OC)cc3)N2C1=O (centres undefined)	CYP2C19 inhib 92.8
Cc1cc(Cl)c(S(=O)(=O)N2CCN(c3ccc(F)cc3)CC2)cc1OCC(N)=O	none
Cn1c(N/N=C\c2cccc(O)c2)cc(=O)n(C)c1=O	none (no result: CYP2C9 act, CYP2C19 inhib, CYP2C9 inh, CYP2C19 act)
COc1cccc(-c2csc3nc[nH]c(=O)c23)c1	CYP2C19 inhib 59
CCCCCn1c2nc3ccccc3nc2c2c(=O)n(CC3CCCO3)c(C)nc21 (centres undefined)	CYP2C9 inh 74.4 (no result: Measles CPE)
O=C(COc1ccccc1)Nc1nc(-c2ccc(S(=O)(=O)N3CCOCC3)cc2)cs1	CYP2C9 inh 77.6
C=CCNC(=O)COC(=O)c1ccc(Cl)c(S(=O)(=O)N(Cc2ccccc2)c2ccccc2)c1	none (no result: CYP2C9 act, CYP2C19 inhib, CYP2C9 inh, CYP2C19 act)
CSc1cccc(NC(=O)CN(C)S(=O)(=O)c2ccccc2)c1	CYP2C19 inhib 86.1
O=C(COc1ccc(Cl)cc1Cl)N(Cc1ccco1)C1CCS(=O)(=O)C1 (centres undefined)	none
CCCN(CCC)C(=O)Cc1coc2ccc3ccccc3c12	CYP2C19 inhib 63.9
COc1cc(CNC2CCCc3ccccc32)cc(OC)c1OC (centres undefined)	none (no result: CYP2C9 act, CYP2C19 inhib, CYP2C9 inh, CYP2C19 act)
Cc1c(C(=O)NCc2ccc3c(c2)OCO3)oc2ccc(S(=O)(=O)N3CCCCCC3)cc12	CYP2C9 inh 68
Cc1onc(-c2ccccc2)c1C(=O)NNC(=S)NC(=O)/C=C/c1cccs1	none (no result: CYP2C9 act, CYP2C19 inhib, CYP2C9 inh, CYP2C19 act)
COc1cccc(CNC(=O)C2CCN(S(=O)(=O)N3CCCC3)CC2)c1	none
CCOC(=O)c1[nH]c2ccccc2c1NC(=O)NC1CCCCC1	CYP2C9 inh 55
CCS(=O)(=O)c1ccc(O)c(NC(=O)COc2ccc(OC)cc2)c1	none (no result: CYP2C9 act, CYP2C19 inhib, CYP2C9 inh, CYP2C19 act)
COc1cccc(NC(=O)COC(=O)c2ccccc2F)c1	none (no result: CYP2C9 act, CYP2C19 inhib, CYP2C9 inh, CYP2C19 act)
O=C(NCc1ccc(F)cc1)c1ccc(S(=O)(=O)Nc2cccc(C(F)(F)F)c2)cc1	none (no result: CYP2C9 act, CYP2C19 inhib, CYP2C9 inh, CYP2C19 act)
COCCn1c(CCC(=O)O)nc2c1c(=O)[nH]c(=O)n2CC(C)C	none
CCOC(=O)N1CCN(/C=C(\C#N)c2nc3ccccc3s2)CC1	CYP2C19 inhib 80, CYP2C9 inh 71
CCc1ccc(-n2c(CSc3nnnn3-c3ccccc3)nc3ccccc3c2=O)cc1	none
O=C(CSCc1ccccc1Cl)N1CCN(c2ccccn2)CC1	CYP2C19 inhib 87, CYP2C9 inh 85
COc1ccc(OC)c(C2C3=C(N=C4SCC(=O)N42)c2ccccc2CC3)c1 (centres undefined)	none
CCOC(=O)N1CCC(NC(=O)C2CCN(S(=O)(=O)c3c(C)noc3C)CC2)CC1	none
CCC(C)C1C(C#N)=C(N)Oc2n[nH]c(-c3ccccc3)c21 (centres undefined)	CYP2C19 inhib 53
COc1ccccc1NC(=O)C1CCCCN1S(=O)(=O)c1ccc(F)cc1 (centres undefined)	CYP2C9 act 2.7
CCOC(=O)Cc1c(C)c2c(C)nn(-c3ccccc3)c2oc1=O	none
COc1ccc(Br)cc1/C=N/NC(=O)c1nc(-c2ccccc2)n2c1CCCCC2	CYP2C19 inhib 60
Clc1ccc(-c2nnc3n2CCCCC3)cc1	Measles CPE 79
CCOC(=O)c1c(-c2ccc(C)o2)csc1NC(=O)CN(C)CC(=O)Nc1ccc(C)cc1	CYP2C19 inhib 68.9, CYP2C9 inh 95.8
C=CCNC(=O)c1ccccc1NC(=O)Nc1ccccc1	none
O=C(Nn1cnnc1)C(Sc1ccccc1)c1ccccc1 (centres undefined)	CYP2C19 inhib 61, CYP2C9 inh 74
COc1ccc(NC(=O)Cc2nnc(SCC(=O)Nc3cc(C)ccc3OC)n2C)cc1	CYP2C19 inhib 94.9
COc1ccc(C(=O)Nc2nc(C)c(C(=O)N(C)C)s2)cc1OC	Measles CPE 35
Cc1ccn2cc(C(=O)Nc3ccccc3N3CCOCC3)nc2c1	none
CCOC(=O)N1CCC(NS(=O)(=O)c2cc(Br)cc3c2N(C(=O)CC)CC3)CC1	none
CCCCSc1nnc(CCCCCNC(=O)OC(C)(C)C)o1	CYP2C19 inhib 64, CYP2C9 inh 64
COc1ccc(S(=O)(=O)N2CCCC(C(=O)Nc3ccc(OC)c(OC)c3)C2)cc1 (centres undefined)	none
O=C(COc1ccc([N+](=O)[O-])cc1)NN=C1CCCC1	none
CCOc1ccc(NC2=C(Cl)C(=O)N(Cc3ccccc3)C2=O)cc1	none
CCCC(C)C(=O)Nc1ccc2c(c1)OCCO2 (centres undefined)	none
Cc1[nH]c2ccc(OCc3ccccc3)cc2c1CCN1C(=O)OC(C)(C)C1(C)O (centres undefined)	CYP2C19 inhib 50.8
O=C(NC1CCCCC1)N1CCN(c2ncccn2)CC1	CYP2C19 inhib 60
CCC(C)NC(=O)Cc1cn(C)c2ccccc12 (centres undefined)	CYP2C19 inhib 60
COc1ccc(-c2cn[nH]c2-c2ccc(OCc3ccc([N+](=O)[O-])cc3)cc2O)cc1	none (no result: CYP2C9 act, CYP2C19 inhib, CYP2C9 inh, CYP2C19 act)
Cc1oc2cc3oc(=O)c4c(c3cc2c1C)CCC4	CYP2C19 inhib 63.2
CCOC(=O)c1c(C)oc2c1c1c(c3ccccc32)OCN(Cc2ccccn2)C1	CYP2C9 inh 54
CCN(CC)C(=O)C(Sc1ccccc1)c1ccccc1 (centres undefined)	CYP2C19 inhib 90, Measles CPE 61
CCn1c(Cc2ccccc2)nnc1SCc1cccc(C(=O)O)c1	none (no result: CYP2C9 act, CYP2C19 inhib, CYP2C9 inh, CYP2C19 act)
Cc1nn(-c2ccc(F)cc2)c2sc(C(=O)N3CCCCCC3)cc12	CYP2C19 inhib 68, CYP2C9 inh 68
C[N+](C)(C)C/C=C1/COCO1	none
Nc1nc(SCC(=O)N2N=C3/C(=C/c4ccco4)CCCC3C2c2ccco2)n[nH]1 (centres undefined)	CYP2C19 inhib 50.7
CCCc1cc(=O)n2c([nH]c3ccccc32)c1C#N	CYP2C9 inh 56
C/C(=N\NC(=S)NC(C)C)c1ccc(-n2ccnc2)cc1	CYP2C19 inhib 90, CYP2C9 inh 99
CCc1ccc(-c2nc(CS(=O)CC(=O)NCc3cccnc3)c(C)o2)cc1 (centres undefined)	CYP2C9 inh 70
COc1ccc(/C=N/N=C2\SCC(=O)N2c2c(C)n(C)n(-c3ccccc3)c2=O)cc1OC	none (no result: CYP2C9 act, CYP2C19 inhib, CYP2C9 inh, CYP2C19 act)
CC(C)NC(=O)COC(=O)c1cc(Br)ccc1Cl	Measles CPE 52 (no result: CYP2C9 act, CYP2C19 inhib, CYP2C9 inh, CYP2C19 act)
COc1ccccc1N1CCN(C(c2ccc(F)cc2)c2nnnn2C(C)C)CC1 (centres undefined)	CYP2C19 inhib 51.7
Cc1ccccc1CSCCNC(=O)CCSc1ccccc1	CYP2C9 inh 76
ONC(=Nc1ccccc1)C(=Nc1ccccc1)NO	none
CCc1nnc(NS(=O)(=O)c2ccc(NS(=O)(=O)c3ccc(NC(C)=O)cc3)cc2)s1	CYP2C9 inh 77
Cc1c(C(=O)NCC2CCCO2)oc2ccc(S(=O)(=O)N3CCCCC3)cc12 (centres undefined)	none (no result: CYP2C9 act, CYP2C19 inhib, CYP2C9 inh, CYP2C19 act)

From PubChem
